This is an account of results in PubChem BioAssay (EPA / NIEHS).

Inconclusive results are not listed. Calls of active or inactive are those of the source. The calls were made as follows, unless noted: active = hit-call score of the fitted dose curve at least 0.9, where 1 is the maximum; inconclusive = response in the unintended direction; inactive = score below 0.9.

The target in test [1] is human Vascular Endothelial Growth Factor Receptor 1 (VEGFR1), FLT1 (gene 2321) (UniProt P17948). The test is described as follows: NVS_ENZ_hVEGFR1: NovaScreen (NVS) Enzymatic Assay for human Vascular Endothelial Growth Factor Receptor 1 (VEGFR1) (AID 2283226). In short, it runs like this:
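Kinase activity of recombinant human VEGFR1 was read by fluorescence after electrophoretic separation of product from substrate, 1 h post-dosing; initial duplicate single-point testing at 25 uM, followed by concentration-series follow-up, with DMSO as baseline.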

Test [2] in a line: STM_H9_OrnCyssISnorm_ratio: Stemina devTOX quickPredict H9 human embryonic stem cell (hESC)-based Assay for Ornithine (ORN):Cystine (CYSS) Ratio (AID 2283714). The method in brief: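 H9 hESC, 72h, q24h re-dose; last-day media → acetonitrile deproteinization → UPLC-HRMS. ORN:CYSS ratio from isotope-normalized EIC areas, vs 0.1% DMSO; MTX references on each plate.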
The nature of test [3]: STM_H9_NormalizedViability: Cytotoxicity Assessment at 120 hours in the Stemina devTOX quickPredict H9 human embryonic stem cell (hESC)-based Assay (AID 2283784). The method in brief: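 Viability endpoint: background-corrected CellTiter-Fluor RFU expressed relative to the 0.1% DMSO mean on each plate. Undifferentiated H9 cells were treated with daily re-dosing and media change, and loss of signal was fitted.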

Test [4] is described as follows: CCTE_Shafer_MEA_dev_AB: CCTE's Alamar Blue Assay for Cytotoxicity in the Neural Network Formation Assay, Shafer Lab (AID 2284083).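 Also: twelve days of exposure from plating with re-dosing on DIV 5 and 9.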 In short, it runs like this:
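Primary rat cortical neurons on PEI-coated 48-well MEA plates, 1.5 x 10^5 cells/well in laminin drop; compound exposure from day 0 of plating for twelve days, renewed at medium changes on DIV 5 and 9. Viability read as resazurin reduction by fluorescence, relative to DMSO.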

Test [5] is described as follows: CCTE_Mundy_HCI_Cortical_Synap_Neur_Matur_BPCount: CCTE's Synaptogenesis and Neurite Maturation Assay in rat cortical cells for Branch Point Count, Mundy Lab (AID 2284211; active = hit-call score of the fitted dose curve at least 0.9, where 1 is the maximum; inactive = score below 0.9). In short, it runs like this:
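HCI read-out of branch points from MAP2/synaptophysin/Hoechst immunofluorescence; rat cortical cultures, AraC DIV 5, dosing DIV 7, fixed DIV 12; fit in positive direction vs DMSO baseline.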

Test [6] can be described thus: CCTE_Mundy_HCI_Cortical_NOG_NeuriteCount: CCTE's Neurite Outgrowth Assay in rat cortical cells for Neurite Count, Mundy Lab (AID 2284212; active = hit-call score of the fitted dose curve at least 0.9, where 1 is the maximum; inactive = score below 0.9;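 also: cells fixed about two days after chemical exposure began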). In short, it runs like this: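 Rat cortical primary cells; compound added 2 h post-plating, 1/10 dilution of working solution. Anti-betaIII-tubulin/AF488 ICC; ArrayScan neurite count vs DMSO.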
Test [7] in a line: CCTE_Mundy_HCI_Cortical_Synap_Neur_Matur_NeuriteCount: CCTE's Synaptogenesis and Neurite Maturation Assay in rat cortical cells for Neurite Count, Mundy Lab (AID 2284222; active = hit-call score of the fitted dose curve at least 0.9, where 1 is the maximum; inactive = score below 0.9;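 also: exposure from day 7 to day 12 in vitro with readout at day 12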). In short, it runs like this:
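Rat primary cortical cells; AraC added at DIV 5, chemicals dosed with media change at DIV 7 through DIV 12. MAP2/synaptophysin/Hoechst immunostaining, high-content imaging of neurite number; fitted relative to DMSO.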

Test [8] can be described thus: CCTE_Mundy_HCI_Cortical_NOG_NeuronCount: CCTE's Neurite Outgrowth Assay in rat cortical cells for Neuron Count, Mundy Lab (AID 2284236).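 Also: neurons counted by imaging betaIII-tubulin and Hoechst stained cortical cells; cells exposed to compound for about 48 hours before fixation.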 The method in brief: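 Read-out: neuron number by high-content imaging of betaIII-tubulin (Alexa Fluor-488) and Hoechst-labelled rat primary cortical cells.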
Test [9] can be described thus: CCTE_Mundy_HCI_Cortical_NOG_BPCount: CCTE's Neurite Outgrowth Assay in rat cortical cells for Branch Point Count, Mundy Lab (AID 2284237; active = hit-call score of the fitted dose curve at least 0.9, where 1 is the maximum; inactive = score below 0.9;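 as to AC50: branch points counted about two days after chemical exposure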). The method in brief: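 Measured 50.33 h after dosing, this morphology endpoint uses rat primary cortical cultures labelled for betaIII-tubulin. Branch points are quantified by high-content imaging, with DMSO as negative control and baseline.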

For test [10], the target named is CDK2 (gene 1017) (UniProt P24941). The test is described as follows: NVS_ENZ_hCDK2: NovaScreen (NVS) Enzymatic Assay for human Cyclin-Cependent Kinase 2 (CDK2) (AID 2283144). In short, it runs like this: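 Compounds screened in duplicate at 25 uM, then in singleton concentration-response to a maximum of 50 uM, against recombinant CDK2; kinase activity read 1 hr after dosing by fluorescence with mobility-shift separation of substrate and product.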

The target in test [11] is human Fibroblast Growth Factor Receptor 1 (FGFR1), FGFR1 (gene 2260) (UniProt P11362). The test is described as follows: NVS_ENZ_hFGFR1: NovaScreen (NVS) Enzymatic Assay for human Fibroblast Growth Factor Receptor 1 (FGFR1) (AID 2283159). In short, it runs like this: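 Cell-free recombinant kinase with fluorescent substrate, product separated by electrophoretic mobility shift; read 1 hour after dosing, loss of signal relative to DMSO. Initial screen in duplicate at 25 uM, actives followed in concentration series.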
Sequence of human Fibroblast Growth Factor Receptor 1 (FGFR1), FGFR1 (gene 2260) (P11362 whole entry, looked up): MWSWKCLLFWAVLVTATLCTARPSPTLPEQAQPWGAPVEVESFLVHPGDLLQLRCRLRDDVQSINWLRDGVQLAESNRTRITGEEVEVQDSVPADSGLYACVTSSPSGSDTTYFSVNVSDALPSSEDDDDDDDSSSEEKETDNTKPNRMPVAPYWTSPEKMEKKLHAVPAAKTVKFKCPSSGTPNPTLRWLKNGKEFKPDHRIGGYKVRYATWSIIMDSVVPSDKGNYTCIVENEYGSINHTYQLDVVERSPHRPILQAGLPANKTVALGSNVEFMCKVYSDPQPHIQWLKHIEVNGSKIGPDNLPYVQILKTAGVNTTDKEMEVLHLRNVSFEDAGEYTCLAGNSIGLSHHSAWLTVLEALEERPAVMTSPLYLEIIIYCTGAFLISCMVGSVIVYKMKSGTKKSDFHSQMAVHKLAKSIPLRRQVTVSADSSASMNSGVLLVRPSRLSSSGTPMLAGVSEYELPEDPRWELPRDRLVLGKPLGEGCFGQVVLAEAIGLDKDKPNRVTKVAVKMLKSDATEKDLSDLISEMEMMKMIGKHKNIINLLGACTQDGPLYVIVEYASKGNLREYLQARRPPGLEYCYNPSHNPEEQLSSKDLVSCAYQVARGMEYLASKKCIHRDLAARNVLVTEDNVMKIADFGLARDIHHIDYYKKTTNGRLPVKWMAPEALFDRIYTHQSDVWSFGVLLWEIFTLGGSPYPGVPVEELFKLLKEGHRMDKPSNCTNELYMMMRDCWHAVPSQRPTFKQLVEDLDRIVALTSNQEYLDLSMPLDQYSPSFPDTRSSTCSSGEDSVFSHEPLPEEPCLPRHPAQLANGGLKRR

Test [12] has as its target human Protein Tyrosine Phosphatase Receptor Type M (PTPRM), PTPRM (gene 5797) (UniProt P28827). The test is described as follows: NVS_ENZ_hPTPRM: NovaScreen (NVS) Enzymatic Assay for human Protein Tyrosine Phosphatase Receptor Type M (PTPRM) (AID 2283215). The method in brief: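 Read-out is fluorescence after electrophoretic separation of substrate and product, taken 1.33 h post-dosing with recombinant enzyme. Compounds screened at 25 uM in duplicate, then concentration series for actives; activity as signal loss relative to DMSO.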

Read-out in test [13]: Cyclin D2 (CCND2), CCND2 (gene 894)
Kind of test: LTEA_HepaRG_CCND2: Life Technologies and Expression Analysis (LTEA) Assay for Cyclin D2 (CCND2) using HepaRG (AID 2283449; active = hit-call score of the fitted dose curve at least 0.9, where 1 is the maximum; inactive = score below 0.9;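 also: CCND2 transcript measured by TaqMan qRT-PCR and normalised to three housekeeping genes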). The conditions noted are these: mRNA level, 48 h; actives raise or lower the signal. In short, it runs like this: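 In this HepaRG study, an eight-point concentration series (max 100 uM, 0.5% DMSO) is applied for 48 h. CCND2 mRNA change is derived by qRT-PCR normalised to ACTB, GAPDH and POLR2A.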

Read-out in test [14]: Fatty Acid-Binding Protein 1 (FABP1), FABP1 (gene 2168)
Kind of test: LTEA_HepaRG_FABP1: Life Technologies and Expression Analysis (LTEA) Assay for Fatty Acid-Binding Protein 1 (FABP1) using HepaRG (AID 2283494; active = hit-call score of the fitted dose curve at least 0.9, where 1 is the maximum; inactive = score below 0.9). To be noted: mRNA level, 48 h; actives raise or lower the signal. In short, it runs like this:
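Values reflect bidirectional concentration-response fitting of FABP1 mRNA change against 0.5% DMSO controls. Human HepaRG cultures received eight half-log doses (top 100 uM) for 48 h; expression quantified by TaqMan qRT-PCR with housekeeping-gene normalization.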

Read-out in test [15]: Hypoxia-inducible factor 1-alpha (Homo sapiens) (UniProt Q16665)
Kind of test: LTEA_HepaRG_HIF1A: Life Technologies and Expression Analysis (LTEA) Assay for Hypoxia-inducible factor 1 (HIF1A) Trancription factor using HepaRG (AID 2283503; active = hit-call score of the fitted dose curve at least 0.9, where 1 is the maximum; inactive = score below 0.9). To be noted: mRNA level, 48 h; actives raise or lower the signal. In short, it runs like this:
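HIF1A transcript level read by qRT-PCR (ACTB, GAPDH, POLR2A normalization) after 48 h chemical exposure of HepaRG cultures. Eight half-log concentrations, top 100 uM, 0.5% DMSO vehicle, duplicates; bidirectional curve fit against DMSO baseline.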

A short description of test [16]: Tanguay_ZF_120hpf_CIRC_legacy: (Legacy) Oregon State University Tanguay Lab 120 Hour Post-fertilization zebrafish Assay for Circulatory Malformation (AID 2283651). The method in brief:
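Binary circulatory malformation call at 120 hpf by brightfield imaging of zebrafish larvae; chorion removed at 4 hpf, static exposure from 6 hpf in sealed dark plates at 28C, final DMSO 0.64%; non-mortality endpoints skipped if embryo died.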

For test [17], the target named is human Thyroid Receptor Alpha (TRa), THRA (gene 7067) (UniProt P10827). Kind of test: NVS_NR_hTRa_Antagonist: NovaScreen (NVS) Nuclear Receptor Binding Assay for human Thyroid Receptor Alpha Antagonism (TRa) (AID 2283362). In short, it runs like this: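 Extracted protein, cell-free; 1 h incubation after dosing; AlphaLISA chemiluminescence binding readout. DMSO = baseline/neg ctrl; signal loss = activity. Primary: duplicate, 25 uM; secondary: conc. series on actives.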
Sequence of human Thyroid Receptor Alpha (TRa), THRA (gene 7067) (P10827 whole entry, looked up): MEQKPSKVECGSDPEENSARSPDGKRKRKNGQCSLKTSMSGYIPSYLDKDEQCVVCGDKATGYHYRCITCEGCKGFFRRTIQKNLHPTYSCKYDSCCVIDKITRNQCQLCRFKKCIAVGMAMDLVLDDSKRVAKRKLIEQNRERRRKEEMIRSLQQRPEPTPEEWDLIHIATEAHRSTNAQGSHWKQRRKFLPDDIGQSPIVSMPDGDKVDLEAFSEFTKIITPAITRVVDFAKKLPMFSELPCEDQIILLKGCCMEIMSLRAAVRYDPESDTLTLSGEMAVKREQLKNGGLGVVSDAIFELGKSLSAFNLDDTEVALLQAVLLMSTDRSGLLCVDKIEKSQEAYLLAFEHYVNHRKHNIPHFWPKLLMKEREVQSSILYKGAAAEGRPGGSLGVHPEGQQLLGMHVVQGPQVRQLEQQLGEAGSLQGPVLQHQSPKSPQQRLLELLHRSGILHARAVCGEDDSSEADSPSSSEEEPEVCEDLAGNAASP

Test [18] has as its target human CYP2D6, CYP2D6 (gene 1565) (UniProt P10635). The test is described as follows: NVS_ADME_hCYP2D6: NovaScreen (NVS) CYP450-related Enzyme Activity (ADME) Assay for human CYP2D6 (AID 2283107). In short, it runs like this:
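Insect-cell recombinant enzyme + fluorogenic substrate, cell-free; 1 h incubation; fluorescence intensity readout. Acetonitrile = neg. ctrl/baseline. Single-point 10 uM, duplicate; follow-up concentration series.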

For test [19], the system named is rat CYP3A1, gene 25642. Kind of test: NVS_ADME_rCYP3A1: NovaScreen (NVS) CYP450-related Enzyme Activity (ADME) Assay for rat CYP3A1 (AID 2283126). In short, it runs like this: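 Compounds went first at 10 uM duplicate, then to series with 20 uM maximum. Fluorescence from substrate turnover by the recombinant enzyme was measured 0.5 h post-dosing, inhibition scored against acetonitrile vehicle.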

Test [20] addresses human Norepinephrine Transporter (NET), SLC6A2 (gene 6530) (UniProt P23975). Kind of test: NVS_TR_hNET: NovaScreen (NVS) Transporter Assay for human Norepinephrine Transporter (NET) (AID 2283377).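 Also: cell-free membrane protein extracted from CHO cells expressing human NET.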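 As to AC50: displacement of radioligand from human NET seen as loss of scintillation signal.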 In short, it runs like this:
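In this cell-free binding screen, chemicals at 25 uM (duplicate) compete with a radioligand for CHO-derived human NET over 1 hour, with filter-based radiodetection.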

Sequence of human CYP2D6, CYP2D6 (gene 1565) (P10635 whole entry, looked up): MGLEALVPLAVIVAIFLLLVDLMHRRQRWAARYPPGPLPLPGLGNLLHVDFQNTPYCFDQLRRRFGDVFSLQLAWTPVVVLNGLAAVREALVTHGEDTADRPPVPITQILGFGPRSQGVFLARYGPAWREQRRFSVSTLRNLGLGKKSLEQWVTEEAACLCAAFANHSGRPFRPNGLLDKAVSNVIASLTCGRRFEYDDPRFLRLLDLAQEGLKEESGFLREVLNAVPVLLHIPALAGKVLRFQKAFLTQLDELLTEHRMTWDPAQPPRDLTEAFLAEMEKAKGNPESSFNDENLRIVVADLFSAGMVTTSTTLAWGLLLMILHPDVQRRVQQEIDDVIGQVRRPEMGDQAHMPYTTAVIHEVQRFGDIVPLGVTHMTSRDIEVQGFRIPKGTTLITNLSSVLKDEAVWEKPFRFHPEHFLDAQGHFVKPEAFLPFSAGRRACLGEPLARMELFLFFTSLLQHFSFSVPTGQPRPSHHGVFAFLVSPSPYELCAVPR
Sequence of human Protein Tyrosine Phosphatase Receptor Type M (PTPRM), PTPRM (gene 5797) (P28827 whole entry, looked up): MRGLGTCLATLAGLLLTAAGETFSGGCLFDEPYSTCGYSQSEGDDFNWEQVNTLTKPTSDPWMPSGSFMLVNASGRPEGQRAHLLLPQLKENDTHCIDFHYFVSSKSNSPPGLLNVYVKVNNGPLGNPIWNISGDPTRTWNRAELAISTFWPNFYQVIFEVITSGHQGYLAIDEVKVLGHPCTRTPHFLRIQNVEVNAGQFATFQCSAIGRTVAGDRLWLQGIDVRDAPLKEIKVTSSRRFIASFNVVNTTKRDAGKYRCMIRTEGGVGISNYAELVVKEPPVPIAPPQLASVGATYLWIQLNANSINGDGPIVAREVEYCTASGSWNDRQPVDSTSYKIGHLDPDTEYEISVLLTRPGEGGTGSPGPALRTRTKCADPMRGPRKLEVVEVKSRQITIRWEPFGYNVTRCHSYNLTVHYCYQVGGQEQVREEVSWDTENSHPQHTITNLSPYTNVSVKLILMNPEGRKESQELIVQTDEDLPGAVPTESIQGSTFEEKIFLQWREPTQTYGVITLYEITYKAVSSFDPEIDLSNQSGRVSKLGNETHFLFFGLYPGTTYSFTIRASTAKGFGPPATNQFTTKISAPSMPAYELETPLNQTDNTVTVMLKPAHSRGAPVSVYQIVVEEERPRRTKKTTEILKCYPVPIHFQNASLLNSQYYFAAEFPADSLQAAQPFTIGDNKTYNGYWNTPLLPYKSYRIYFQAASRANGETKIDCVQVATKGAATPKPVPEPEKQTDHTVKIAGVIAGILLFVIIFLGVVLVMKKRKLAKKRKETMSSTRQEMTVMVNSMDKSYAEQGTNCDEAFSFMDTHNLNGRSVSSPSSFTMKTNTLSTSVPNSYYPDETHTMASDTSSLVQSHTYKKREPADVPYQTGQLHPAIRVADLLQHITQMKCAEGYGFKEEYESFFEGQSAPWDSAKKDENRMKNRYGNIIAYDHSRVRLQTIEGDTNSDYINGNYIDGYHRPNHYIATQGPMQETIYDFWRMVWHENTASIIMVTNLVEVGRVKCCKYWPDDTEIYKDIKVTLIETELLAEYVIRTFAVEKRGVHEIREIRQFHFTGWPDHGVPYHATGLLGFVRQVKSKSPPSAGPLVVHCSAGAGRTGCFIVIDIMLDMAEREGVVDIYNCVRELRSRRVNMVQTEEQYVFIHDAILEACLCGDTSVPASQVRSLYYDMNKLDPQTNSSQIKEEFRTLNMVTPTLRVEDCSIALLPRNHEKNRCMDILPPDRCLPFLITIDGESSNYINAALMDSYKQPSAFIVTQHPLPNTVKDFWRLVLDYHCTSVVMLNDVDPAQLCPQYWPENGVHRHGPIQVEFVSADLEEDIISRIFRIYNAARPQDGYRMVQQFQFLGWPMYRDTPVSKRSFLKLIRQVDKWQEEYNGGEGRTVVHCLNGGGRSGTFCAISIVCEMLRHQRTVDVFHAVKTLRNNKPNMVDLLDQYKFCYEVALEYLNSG
Sequence of human Vascular Endothelial Growth Factor Receptor 1 (VEGFR1), FLT1 (gene 2321) (P17948 whole entry, looked up): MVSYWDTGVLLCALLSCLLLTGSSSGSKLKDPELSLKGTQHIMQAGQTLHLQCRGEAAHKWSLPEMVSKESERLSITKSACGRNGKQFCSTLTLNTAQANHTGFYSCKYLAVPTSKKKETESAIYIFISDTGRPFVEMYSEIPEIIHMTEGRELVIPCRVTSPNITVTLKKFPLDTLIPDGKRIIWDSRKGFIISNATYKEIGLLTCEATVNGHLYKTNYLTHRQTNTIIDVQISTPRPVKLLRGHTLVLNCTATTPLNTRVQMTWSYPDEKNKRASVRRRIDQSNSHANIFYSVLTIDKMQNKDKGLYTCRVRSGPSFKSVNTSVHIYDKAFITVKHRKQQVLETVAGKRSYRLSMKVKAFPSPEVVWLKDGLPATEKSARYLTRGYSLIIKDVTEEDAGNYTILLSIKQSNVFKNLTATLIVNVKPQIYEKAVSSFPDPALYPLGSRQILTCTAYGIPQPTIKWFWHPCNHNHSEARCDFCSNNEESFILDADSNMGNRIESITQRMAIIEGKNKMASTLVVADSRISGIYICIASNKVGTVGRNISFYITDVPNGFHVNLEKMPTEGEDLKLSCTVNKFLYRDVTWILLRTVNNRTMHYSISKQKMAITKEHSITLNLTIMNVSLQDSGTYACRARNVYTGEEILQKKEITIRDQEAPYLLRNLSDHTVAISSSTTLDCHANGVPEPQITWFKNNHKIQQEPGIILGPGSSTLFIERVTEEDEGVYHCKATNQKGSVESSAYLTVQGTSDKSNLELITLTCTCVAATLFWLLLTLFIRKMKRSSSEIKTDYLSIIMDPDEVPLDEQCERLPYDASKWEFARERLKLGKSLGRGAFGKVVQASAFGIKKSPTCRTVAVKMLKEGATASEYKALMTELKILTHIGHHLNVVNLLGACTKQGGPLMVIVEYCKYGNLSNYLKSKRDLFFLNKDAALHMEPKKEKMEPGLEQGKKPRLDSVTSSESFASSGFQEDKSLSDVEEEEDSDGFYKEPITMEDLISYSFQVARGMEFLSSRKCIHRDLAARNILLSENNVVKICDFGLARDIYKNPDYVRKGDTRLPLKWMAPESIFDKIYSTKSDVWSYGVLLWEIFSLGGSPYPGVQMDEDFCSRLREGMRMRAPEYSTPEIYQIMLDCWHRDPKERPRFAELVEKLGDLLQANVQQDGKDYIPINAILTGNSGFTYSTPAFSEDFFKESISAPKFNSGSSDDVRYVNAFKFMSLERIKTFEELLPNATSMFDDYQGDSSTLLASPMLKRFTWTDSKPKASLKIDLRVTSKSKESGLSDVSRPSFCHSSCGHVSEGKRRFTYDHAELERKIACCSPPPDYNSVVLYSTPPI

Consider `O=c1c2ccccc2c(=O)c2c1cc(Cl)c1[nH]c3c([nH]c12)c(Cl)cc1c(=O)c2ccccc2c(=O)c13`, for which the values for the AC50 in test [1] and in test [2] were 0.732 µM (active) and 10 µM (active), respectively. Besides, the outcome in [3] was inactive.
As to `Cc1ccc(OP(=O)(Oc2ccc(C)cc2)Oc2ccc(C)cc2)cc1` (tested in a mixture with another compound), the AC50 in test [2] was 61.9 µM (active); in test [6] it was 20.6 µM (active); in [8], 25.6 µM (active); in test [9], 20.2 µM (active). The outcome in test [3], in test [4], in [5] and in test [7] was inactive.
Regarding `N#CCCCCC#N`, the compound was called inactive in [10], in [11], in test [12], in [13], in test [14] and in test [15]. Further, the compound was classed as inactive in test [16].
With `CC1CCCC1.[C-]#[O+].[C-]#[O+].[C-]#[O+].[Mn]`, the compound was classed as inactive in test [17] and in [4].
For the compound `CC1(C)[C@H](C(=O)O[C@H](C#N)c2cccc(Oc3ccccc3)c2)[C@@H]1C=C(Br)Br`, the values for the AC50 in [18] and in [20] were 2.27 µM (active) and 32.8 µM (active), respectively. In addition, the call in test [19] and in test [8] was inactive.
`O=[N+]([O-])c1ccc(Cl)cc1`: the call in test [10], in test [11], in test [12], in [20], in test [14] and in [15] was inactive.
As to `CCOC(=O)NC(=S)Nc1ccccc1NC(=S)NC(=O)OCC`, the AC50 in test [19] is 1.53 µM (active).
Take `O=C(CCl)c1ccccc1`: the result in [17], in test [13] and in test [16] was inactive.
Regarding `Nc1ccc(-c2ccc(N)c(N)c2)cc1N`, the AC50 in test [18] was 4.48 µM (active).
With `BrCBr`, in test [1], the compound was classed as inactive.
In the case of `CNC(=N[N+](=O)[O-])NCC1CCOC1` (stereo not given), the outcome in test [5], in [6], in [7] and in [9] was inactive.
